Results filed as inconclusive are left out. A number with no mark means an inactive call. Activity calls are given as the source filed them. Calls follow the shape of the dose curve; as a rule, active = well fitted inhibition curve with a large enough effect; inconclusive = small, poorly fitted or top-dose-only effect; inactive = flat fitted curve, though single readings scatter.
% is scaled to controls: 0 for no effect and ±100 for the full control effect; potency is read from the fitted curve at half-maximal effect.

This assay deals with HEK293. Description: Cytotoxic Profiling of Annotated Libraries Using Quantitative High-Throughput Screening (AID 1296008). Also: nearly all actives have a fitted effect of over 60% in size. The following applies: Five cell lines viability, CellTiter-Glo ATP luminescence, 48-72 h; max response: active compounds read low. In outline: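 Cytotoxicity was measured as CellTiter-Glo ATP luminescence, read after 10 min at room temperature. Compound treatment of the cells lasted 48 or 72 hr at 37 degrees Celsius in a qHTS format.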
Background: Cellular ATP, detected with luciferase, serves as a proxy for viable cell number.
For the molecule `COC1C(=O)CCC2(CO2)C1(O)C1(C)OC1CC=C(C)C` (centres undefined), the max response was -34.7%.

For `CNS(=O)(=O)CC1CCC(N(C)c2ncnc3[nH]ccc23)CC1` (centres undefined), the max response is -8.69%.

As for `CS(=O)(=O)NCC1CCC(Nc2nc3c(s2)CCSc2ccccc2-3)CC1` (centres undefined), the Potency is 14.6 µM (active).

For the molecule `CC12CCC(OC3OC(CO)C(O)C(OC4OC(CO)C(O)C(O)C4O)C3O)CC1CCC1C2CCC2(C)/C(=C3/COC(=O)C3)CCC12O` (centres undefined), the max response is -1.14%.

Turning to `CC1(O)CC(O)C2(O)C=COC(O[C@@H]3O[C@H](CO)[C@@H](O)[C@H](O)[C@H]3O)C12` (some centres undefined), the max response was 4.59%.

Regarding `C=C[C@H]1[C@H](O[C@@H]2O[C@H](CO)[C@@H](O)[C@H](O)[C@H]2O)OC=C(C(=O)OC)[C@H]1C[C@@H]1c2cc(O)c(O)cc2CCN1C(C)=O`, the max response is 2.33%.

Regarding `COc1ccc([C@@H]2OC[C@H]3[C@@H]2CO[C@@H]3c2ccc(OC3OC(CO)C(O)C(O)C3O)c(OC)c2)cc1OC` (some centres undefined), the max response is -3.32%.

On to `Cc1cc2c(c(=O)[nH]1)OC(C(O)CC(C)C)O2` (centres undefined), for which the max response is -7.89%.

On to `CC1(C)CC[C@@]2(C(=O)O[C@@H]3O[C@H](CO)[C@@H](O)[C@H](O)[C@H]3O)C(C1)C1=CCC3[C@@]4(C)CC[C@@H](O[C@@H]5O[C@H](C(=O)O)[C@@H](O[C@@H]6OC[C@@H](O)[C@H](O)[C@H]6O)[C@H](O[C@@H]6OC[C@](O)(CO)[C@H]6O)[C@H]5O)C(C)(C)C4CC[C@@]3(C)[C@]1(C)C[C@H]2O` (some centres undefined), for which the max response is -3.68%.

As for `COc1c(C)c(OCC(O)C(C)(C)O)cc2c1COC2=O` (centres undefined), the max response was -24.2%.

Regarding `COc1cc(C2c3cc4c(c(O)c3CC(CO)C2C(=O)O)OCO4)cc(OC)c1O` (centres undefined), the Potency was 2.24 µM (active).

Turning to `COC(=O)[C@@]1(c2ccc(C)cc2)C[C@H]1CN1CCC(O)(c2ccccc2)CC1`, the max response is -9.08%.

For the molecule `CCC[C@@H]1O[C@@H]2C[C@H]3[C@@H]4CCC5=CC(=O)C=C[C@]5(C)[C@H]4[C@@H](O)C[C@]3(C)[C@]2(C(=O)CO)O1`, the max response is 0.791%.

As for `CC(=O)NC1C(OC(C)(C)C2CCC3(C)C=C(C4CCC5C4(C)CC(O)C4OC(C(C)(C)O)CCC45C)CCC3O2)OC(CO)C(O)C1O` (centres undefined), the max response was -2.64%.

Consider `CC1(C)CC[C@]2(C(=O)O)[C@H](O)C[C@]3(C)C(=CCC4[C@@]5(C)CC[C@H](O[C@@H]6O[C@H](CO[C@@H]7OC[C@H](O)[C@H](O)[C@H]7O[C@@H]7OC[C@@H](O)[C@H](O)[C@H]7O)[C@@H](O)[C@H](O)[C@H]6O[C@@H]6O[C@H](CO)[C@@H](O)[C@H](O)[C@H]6O)C(C)(C)C5CC[C@]43C)[C@@H]2C1` (some centres undefined), for which the max response is -1.49%.

Consider `CC(C)(C)C(=O)CN1C(=O)[C@H](NC(=O)Nc2cccc(C(=O)O)c2)CN(C2CCCCC2)c2ccccc21`, for which the max response is 1.37%.

As for `CC(=O)N1CCc2ccc(O)c(OC3OC(COC4OCC(O)(CO)C4O)C(O)C(O)C3O)c2C1Cc1ccc(O)cc1` (centres undefined), the max response is -5.03%.

`C[C@@H]1O[C@@H](OC[C@H]2O[C@@H](Oc3cc(O)cc4c3C(=O)C(O)(Cc3ccc(O)cc3)O4)[C@H](O)[C@@H](O)[C@@H]2O)[C@H](O)[C@H](O)[C@H]1O` (some centres undefined): the max response is 1.44%.

As for `OCCc1ccc(O[C@@H]2O[C@H](CO)[C@@H](O)[C@H](O)[C@H]2O)cc1`, the max response was 0.276%.

For `C[C@]1(CO)CCC[C@]2(C)C3=C(CCC12)COC3` (some centres undefined), the max response was -9.57%.

As to `CNC(=S)NS(=O)(=O)c1cc(CCNC(=O)c2cc(Cl)ccc2OC)ccc1OC`, the max response is 0.225%.

Turning to `FC(F)(F)c1ccc(Nc2nc(-c3c(C(F)(F)F)nc4ccccn34)cs2)cc1`, the Potency is 0.326 µM (active).

As for `O=C(O)c1cccc(S(=O)(=O)N2CCc3ccccc3C2)c1`, the max response was -4.38%.

For `CC[C@@H](O)C[C@@H]1C(C)=C[C@@H]2CCCC[C@@H]2[C@@]1(C)C(=O)O`, the max response is -6.46%.

As for `CN(CCc1ccc(Nc2ncc(-c3cccnc3)s2)cc1)Cc1ccccc1`, the Potency was 7.31 µM (active).

As to `COc1cc(Br)c(Nc2nc(-c3c(C)nc4ncccn34)cs2)c(Br)c1`, the Potency was 5.8 µM (active).

Regarding `COc1cc(O)cc(C)c1C(=O)O[C@H]1[C@@H](OC(C)=O)[C@H](n2ccc(=O)[nH]c2=O)O[C@@H]1CO`, the max response was 4.85%.

Regarding `CC1(C)CC2=C3C=CC4C5(C)CCC(O)C(C)(C)C5CCC4(C)C3(C)CCC2(C)C(O)C1` (centres undefined), the max response was -1.33%.

As to `CC(O)/C=C/C1(O)C2(C)COC1(C)CC(O)C2` (centres undefined), the max response was -7.99%.

For the molecule `O=C(O)CCCCCC[C@H]1C(=O)NC(=O)N1CC[C@@H](O)C1CCCCC1`, the max response is -1.93%.

Turning to `CC(=O)O[C@@](C)(C(=O)/C=C/C(C)(C)O)[C@H]1[C@H](O)C[C@@]2(C)[C@@H]3CC=C4[C@@H](C=C(O)C(=O)C4(C)C)[C@]3(C)C(=O)C[C@]12C`, the Potency was 5.63 µM (active).

With `CCN(Cc1cccnc1)C(=O)CN(c1ccc(OC)nc1)S(=O)(=O)c1ccccc1C`, the call was inactive.

On to `CCOC(=O)C(CCc1ccccc1)NC1CSC(c2cccs2)CN(CC(=O)O)C1=O` (centres undefined), for which the max response is -2.54%.

With `CN(C)CCn1cc(S(=O)(=O)c2cccc(F)c2)c2cccnc21`, the outcome was inactive.

For `COc1ccc(/C=C/C(=O)O[C@@H]2[C@@H](O)[C@H](C)O[C@@H](O[C@H]3[C@@H]4C=CO[C@@H](O[C@H]5O[C@@H](CO)[C@H](O)[C@@H](O)[C@@H]5O)[C@@H]4[C@@]4(CO)O[C@@H]34)[C@@H]2OC(C)=O)cc1`, the max response is 0.0012%.

For `Cc1csc(NC(=O)c2ccc(COc3cccc(Cl)c3)o2)n1`, the max response was -17.1%.

Turning to `CCC1=CC2CN(C1)Cc1c([nH]c3ccccc13)[C@@](C(=O)OC)(c1cc3c(cc1OC)N(C)[C@H]1[C@@](O)(C(=O)OC)[C@H](OC(C)=O)[C@]4(CC)C=CCN5CC[C@]31[C@@H]54)C2` (some centres undefined), the Potency is 0.1 µM (active).

Take `COc1ccc(C(=O)n2c(C)c(Cc3cccc(O[C@@H](C)C(=O)O)c3)c3cc(OC(F)(F)F)ccc32)cc1`: the max response was -1.86%.

With `CC1(C)CC[C@]2(C(=O)O[C@@H]3O[C@H](CO[C@@H]4O[C@H](CO)[C@@H](O)[C@H](O)[C@H]4O[C@@H]4O[C@H](CO)[C@@H](O)[C@H](O)[C@H]4O)[C@@H](O)[C@H](O[C@@H]4O[C@H](CO)[C@@H](O)[C@H](O)[C@H]4O)[C@H]3O)CC[C@]3(C)C(=CCC4[C@@]5(C)CC[C@@H](O)[C@@](C)(C(=O)O[C@@H]6O[C@H](CO)[C@@H](O)[C@H](O)[C@H]6O)C5CC[C@]43C)[C@@H]2C1` (some centres undefined), the max response is -9.43%.
